Experiments:
Assay in all cases: PBM binding z-score (relative to random genomic background probes); higher = stronger binding; sequences stand for … in GC…GCGATTGACAGCGTAGAATGAAGG
[1] = tested on: FXR:RXRa (NR concentration 270 nM, RXRa partner concentration 90 nM)
How it was run: (§1)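 The probes on custom Agilent 4×180K protein-binding microarrays were double-stranded, with 34-nt variable regions bearing direct-repeat seeds, single-nucleotide variants, half-site ablations and random human genomic background sequences. Incubation lasted 1 h with ligand-free nuclear receptor dimers in PBS pH 7.4, 2% milk, 0.02% Triton X-100, 1 mM DTT, 0.2 mg/mL BSA and 0.4 mg/ml salmon testes DNA. Antibodies against each partner (one per run) detected bound dimers, and fluorescence scans were regression-normalized. Binding z-scores take the random background probes as reference.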

[2] = tested on: LXRa:RXRa (NR concentration 270 nM, RXRa partner concentration 90 nM)
How it was run: as §1

[3] = tested on: LXRa homodimer (NR concentration 270 nM)
How it was run: as §1

[4] = tested on: LXRb:RXRa (NR concentration 270 nM, RXRa partner concentration 90 nM)
How it was run: as §1

[5] = tested on: LXRb homodimer (NR concentration 270 nM)
How it was run: as §1

[6] = tested on: PPARa:RXRa (NR concentration 270 nM, RXRa partner concentration 90 nM)
How it was run: as §1

[7] = tested on: PPARg:RXRa (NR concentration 180 nM, RXRa partner concentration 90 nM)
How it was run: as §1

[8] = tested on: PPARg:RXRa 270nM:90nM, anti-RXR (NR concentration 270 nM, RXRa partner concentration 90 nM)
How it was run: as §1

[9] = tested on: PPARg:RXRa 30nM:10nM, anti-RXR (NR concentration 30 nM, RXRa partner concentration 10 nM)
How it was run: as §1

[10] = tested on: PPARg:RXRa 90nM:30nM, anti-RXR (NR concentration 90 nM, RXRa partner concentration 30 nM)
How it was run: as §1

[11] = tested on: PPARg:RXRa DBDmut IVT, anti-RXR (DBD mutation: RXRa K156A/R161A, NR concentration 270 nM, RXRa partner concentration 90 nM)
How it was run: as §1

[12] = tested on: PPARg:RXRa IVT, anti-PPARg (NR concentration 270 nM, RXRa partner concentration 90 nM)
How it was run: as §1

[13] = tested on: PPARg DBDmut:RXRa IVT, anti-PPARg (DBD mutation: PPARg1 K132A/R137A, NR concentration 270 nM, RXRa partner concentration 90 nM)
How it was run: as §1

[14] = tested on: PPARg DBDmut IVT, anti-PPARg (DBD mutation: PPARg1 K132A/R137A, NR concentration 270 nM)
How it was run: as §1

[15] = tested on: PPARg homodimer (NR concentration 180 nM)
How it was run: as §1

[16] = tested on: PXR:RXRa (NR concentration 270 nM, RXRa partner concentration 90 nM)
How it was run: as §1

[17] = tested on: PXR homodimer (NR concentration 270 nM)
How it was run: as §1

[18] = tested on: RARa:RXR (NR concentration 270 nM, RXRa partner concentration 90 nM)
How it was run: as §1

[19] = tested on: RARa homodimer (NR concentration 270 nM)
How it was run: as §1

[20] = tested on: RARb:RXRa (NR concentration 270 nM, RXRa partner concentration 90 nM)
How it was run: as §1

| Sequence | PBM binding z-score [1] | PBM binding z-score [2] | PBM binding z-score [3] | PBM binding z-score [4] | PBM binding z-score [5] | PBM binding z-score [6] | PBM binding z-score [7] | PBM binding z-score [8] | PBM binding z-score [9] | PBM binding z-score [10] | PBM binding z-score [11] | PBM binding z-score [12] | PBM binding z-score [13] | PBM binding z-score [14] | PBM binding z-score [15] | PBM binding z-score [16] | PBM binding z-score [17] | PBM binding z-score [18] | PBM binding z-score [19] | PBM binding z-score [20] |
| --- | --- | --- | --- | --- | --- | --- | --- | --- | --- | --- | --- | --- | --- | --- | --- | --- | --- | --- | --- | --- |
| ACTATTAGTTGAGACGGGGGCAACCGATAGGTTG | 1.28 | 1.35 | 0.528 | 3.71 | 7.57 | 2.52 | 1.16 | 2.35 | 1.24 | 1.87 | 1.48 | 3.27 | 5.1 | 7.99 | 1.63 | 2.63 | 0.549 | 2.25 | 0.997 | 1.94 |
| TATACAGGGTCAAAGGCCAGAATACGAATGTCGA | 6.57 | 5.89 | 2.16 | 4.62 | 2.29 | 5.89 | 7.8 | 7.19 | 5.21 | 7.33 | 1.98 | 4.81 | 2.92 | 2.34 | 2.02 | 3.86 | 0.553 | 5.78 | 0.841 | 4.28 |
| AGTCAAAGTTCAGGACGATGTAACGTAAAGCACG | 3.6 | 3.59 | 0.938 | 1.8 | 0.134 | 3.05 | 4.28 | 4.75 | 1.92 | 3.68 | -0.314 | 1.19 | 0.674 | 0.961 | 2.13 | 2.22 | 1.24 | 1.78 | 0.666 | 4.17 |
| CGTCAAAGTTCAAGGTAAGGTAACAGAAAGCAGC | 6.16 | 5.4 | 2.37 | 3.29 | 0.542 | 4.69 | 4.19 | 4.91 | 1.78 | 3.67 | 0.198 | 2.04 | 0.246 | 0.255 | 1.61 | 4.03 | 1.72 | 3.78 | 1.28 | 5.22 |
| CCTGGCAGGCCAATCTGGGTCACTCAAGGCTTGA | 0.937 | 0.927 | -0.703 | 0.276 | -1.26 | 2.69 | 1.37 | 2.06 | -0.284 | 1.22 | 3.55 | 4.78 | -0.588 | -0.975 | 0.0231 | 0.725 | -0.786 | 1.11 | -1.09 | 1.64 |
| TCTTGTAGATCAAAGGTTAAGAACGCCGAAGCCT | 2.02 | 2.28 | 0.21 | 2.16 | 0.138 | 4.96 | 8.19 | 7.86 | 7.43 | 8.26 | 2.38 | 3.76 | 0.351 | 0.234 | 1.19 | 2 | 0.16 | 2.42 | 0.244 | 1.86 |
| CCAGTCAGGTGAAAGGTAACTCAGTCTGGTACGC | 0.669 | 0.466 | -0.287 | 0.541 | -0.583 | 3.61 | 6.45 | 6.44 | 5.15 | 7.56 | 3.47 | 3.78 | -0.52 | -0.877 | 1.17 | 0.577 | -0.2 | 1.58 | 0.202 | 1.55 |
| TCTCGGAGGACACGAAGGTCAGAGATTTCCAGAG | 1.38 | 0.932 | 0.277 | 1.25 | -0.387 | 1.83 | 0.75 | 1.93 | 2.37 | 2.23 | 1.66 | 1.24 | -0.127 | -0.972 | 1.21 | 1.86 | 1.02 | 2.11 | -0.144 | 3.4 |
| CGAACTAGGTTAAGGACAGTGAATCTCCGCACGC | 0.447 | 0.377 | -0.213 | -0.172 | -0.661 | 2.14 | 2.85 | 2.74 | 0.975 | 2.08 | 6.49 | 5.67 | 0.439 | 1.14 | 1.07 | -0.145 | 0.015 | 0.949 | -0.21 | 1.47 |
| CAAACTAGGTCACCGGAAGGCCAAAGTCCGCATG | 4.53 | 3.53 | 0.418 | 2.46 | 0.121 | 5.08 | 8.65 | 7.5 | 4.66 | 7.3 | 8.65 | 8.96 | 1.86 | 0.375 | 2.09 | 2.85 | -0.0574 | 3.4 | 0.162 | 4.54 |
| AGTCAAAGTTCAGGACGAGTTAACGTAAAGCACG | 3.79 | 3.99 | 1.02 | 1.9 | 0.173 | 3.38 | 4.32 | 4.63 | 2.21 | 4.17 | -0.151 | 1.53 | 0.0233 | 0.458 | 1.18 | 3.59 | 1.43 | 2.4 | 1.1 | 4.21 |
| TCTAGCAGGCCAGATGGTCACTCAAGAGGTACGG | -1.05 | -0.551 | -0.782 | -1.05 | -1.42 | -0.0486 | 0.594 | 0.971 | 1.81 | 1.28 | 0.614 | -0.0638 | -0.764 | -0.948 | -0.88 | -0.46 | -0.899 | -0.205 | -1.39 | 0.242 |
| CCTACTGCGCCAAAAAGGTCATTGATGCCGATAA | 4.02 | 4.8 | 4.24 | 4.54 | 1.52 | 4.78 | 1.47 | 3.17 | 1.18 | 2.45 | 0.459 | 1.48 | 0.19 | 0.294 | 4.51 | 4.87 | 3.21 | 5.58 | 3.23 | 4.05 |

Source: the supplement of paper PMC6555819
